# Bioassay records: PubChem, National Center for Advancing Translational Sciences (NCATS)
# Most compounds without a hit are left out; they make up all but 7% or so of the library.
# ATXN2 expr inh: ATXN2 expression inhibition. HEK-293 ATXN2-luciferase reporter, luminescence, 24 h. Potency, µM (doses to about 57 µM), for inactives: top-dose activity change, negative = inhibition, actives largely listed as inhibitors. 360,000 compounds, 0.72% hits; note: potency is the fitted concentration of half-maximal effect; % is set by controls: 0 for no effect and ±100 for the full control effect; nearly all actives have a fitted effect of over 55% in size
#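 ATXN2-luciferase reporter cells (luciferase flanked by upstream and downstream ATXN2 gene portions) were treated 24 h at 37 °C with compounds at up to 57 uM. SteadyGlo luminescence gave expression; GF-AFC fluorescence gave viability.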
# D3 antag: D3 dopamine receptor (human) antagonism. AID 652054. D3R cells, DiscoveRx beta-arrestin luminescence, antagonist mode; stronger effect = lower value. max response, negative = inhibition, %. 360,000 compounds, 2.5% hits. P35462; in the data active = max response below about -50%; inconclusive = no clear call, values can overlap the other calls; note: % is set by controls: 0 for no effect and ±100 for the full control effect
# Target sequence (P35462 whole entry, looked up): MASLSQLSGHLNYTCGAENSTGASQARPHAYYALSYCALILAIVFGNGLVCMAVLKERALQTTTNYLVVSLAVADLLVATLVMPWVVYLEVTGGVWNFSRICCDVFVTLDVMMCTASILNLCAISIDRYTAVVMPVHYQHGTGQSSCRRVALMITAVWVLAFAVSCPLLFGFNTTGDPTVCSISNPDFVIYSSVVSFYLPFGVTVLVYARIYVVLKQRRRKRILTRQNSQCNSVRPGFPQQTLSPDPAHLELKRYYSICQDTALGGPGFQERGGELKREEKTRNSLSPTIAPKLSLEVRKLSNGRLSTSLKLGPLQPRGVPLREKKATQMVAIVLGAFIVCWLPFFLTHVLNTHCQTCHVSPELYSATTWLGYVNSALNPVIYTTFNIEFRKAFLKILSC
#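 Cells expressing the human receptor were seeded at 1500 cells/well, incubated overnight at 37 degrees C in 5% CO2, then exposed to library compounds with dopamine controls for 90 minutes at 37 degrees C before luminescent detection.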
# ATXN viability: viability counter-screen for ATXN expression inhibitors. S2 cells (HEK-293 line with an ATXN2-luciferase reporter) viability, CellTiter-Fluor protease fluorescence, 24 h. Potency, µM (series often up to 56.7 µM), most hits filed as cytotoxic. 400,000 compounds, 0.49% hits. AID 651635; note: potency is the fitted concentration of half-maximal effect; nearly all actives have a fitted effect of over 40% in size
# DRD3 agonist: agonists of human D3 dopamine receptor | P35462 | D3R DiscoveRx beta-arrestin cells, luminescence, 90 min | max activation, % | 410,000 compounds, 0.58% hits; in the data active = max activation above about 30%; note: 0% is about no effect
#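 Cells at 1500/well, incubated overnight, then treated with pinned compounds (dopamine as control) for 90 min at 37 degrees C. DiscoveRx reagent added for 30 - 60 minutes at room temperature; luminescence read.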
# Integrin act MD: activators of alpha7 integrin expression for muscular dystrophy; alpha7betagal myoblasts, beta-gal FDG fluorescence, 48 h; Potency, µM (series often up to 38.3 µM), inactives show at the highest dose activation, most hits filed as activators; 350,000 compounds, 0.064% hits; AID 624291;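 note: potency is the fitted concentration of half-maximal effect; 100% = response of the positive control SU9516; nearly all actives have a fitted effect of over 60% in size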
#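 alpha7betagal+/- myoblasts (passage 13, 250/well) treated 48 h at 37C with compounds at 1:260 dilution of DMSO stock. Lysed, then beta-galactosidase activity read as FDG fluorescence (ex 480/em 540) after 30 min, with pre-read for autofluorescence.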
# IL-1B inflam inh: blocks inflammasome-driven IL-1 beta release; THP-1 LPS/ATP IL-1B secretion, AlphaLISA, 16 h; stronger effect = lower value; activity change, % at 57.5 µM; 360,000 compounds, 4.7% hits; AID 743279; in the data active = activity change below about -50%; inconclusive = mostly about -30% to -49%; note: % is set by controls: 0 for no effect and ±100 for the full control effect
#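 THP-1 cells pretreated 1 hr with compounds (up to 57.5 uM final), then stimulated with LPS (250 ng/mL final) plus ATP (1.25 mM final); secreted IL-1B measured by AlphaLISA after 16 hr, decreased signal indicating inhibition.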
# Active calls of the source: *; i = inactive; ? = inconclusive; . = no result shown; ! = not confirmed by another sample; [ ] = another dose, or the depositor's remark. Unless noted, calls come from the whole dose curve; as a rule, active = well fitted curve in the direction sought with a large enough effect; inconclusive = small, poorly fitted or top-dose-only effect, or another doubt; inactive = no such curve, though single readings can be large; an effect the other way counts as inactive or inconclusive.
SMILES,ATXN2 expr inh,D3 antag,ATXN viability,DRD3 agonist,Integrin act MD,IL-1B inflam inh
ClCc1cccc(Cl)c1,8%,.,i,.,.,.
Cc1ccccc1N1C(=O)NC(=O)/C(=C\c2cc(Br)c(N3CCOCC3)o2)C1=O,-23%,?,i,-11,4%,-103*
COc1ccc(CC(C)Nc2cccc(F)c2)cc1 (centres undefined),3%,-17,i,1,28%,8
COc1cccc(C(=O)CCN[C@@H](C)[C@H](O)c2ccccc2)c1,?,.,32µM*!,-12,.,.
Cc1cccc(OC(C)C(=O)NCC2(N(C)C)CCCCC2)c1C (centres undefined),-10%,.,?,0,.,.
COc1ccc(CN2CCN(c3ccccc3F)CC2)cc1O,-9%,-70*,i,9,-16%,2
COc1cc(O)c2c(c1)/C=C/C[C@H](O)[C@H](O)C(=O)CCC[C@H](C)OC2=O,2%,9,i,6,.,-81*
Cc1cccc(N2C(=O)NC(=O)/C(=C\c3cc(C)n(-c4sc5c(c4C#N)CCCC5)c3C)C2=O)c1C,-31%,-6,i,3,-13%,-138*
C[C@]12CCC(=O)C(O)=C1CC[C@@H]1[C@H]3CCC(=O)[C@@]3(C)CC[C@@H]12,-6%,.,.,.,.,.
CCOC(=O)[C@@H]1[C@H]2COc3ccc(Br)cc3[C@H]2N2C(=O)N(c3cccc(C)c3)C(=O)[C@]12C,6%,0,?,-4,0%,7
Cc1ccccc1CN1CCc2nc(N3CCN(c4ccccn4)CC3)ncc2C1,-22%,.,?,2,.,.
C[n+]1c(-c2ccccc2)c2cc(N)ccc2c2ccc(N)cc21,7.1µM*,4,16µM*,-2,.,0
CC(C)(C)C(=O)O[C@H]1CC[C@@]2(C)C(=CC(=O)C3C2CC[C@]2(C)C(=O)CCC32)C1 (some centres undefined),-2%,23,i,14,0%,10
C[C@H](CO)N1C[C@H](C)[C@@H](CN(C)C(=O)Oc2ccc3ccccc3c2)OCc2cn(nn2)CCCC1=O,3%,12,i,3,8%,20
Cc1[nH]c2ccccc2c1C(=O)C(=O)N1CCC2(CC1)OCCO2,-2%,1,i,0,0%,28
CC(Cc1ccsc1)NCc1cn[nH]c1-c1ccc(F)cc1F (centres undefined),-18%,-5,i,-2,-20%,-54*
CN(C)C1CCc2[nH]c3c(F)cc(F)cc3c2C1 (centres undefined),.,-105*,i,-10,-38%,-8
CC(C)CNP(=S)(c1ccccc1)C(C)(C)C (centres undefined),2%,3,i,1,?,29
CC1(C)C2CC=C(CN3CCOCC3)C1C2 (centres undefined),-1%,-53*,i,2,-14%,17
O=C(NC(=S)N1C[C@H]2C[C@H](C1)c1cccc(=O)n1C2)c1ccc(Cl)cc1,3%,26,i,-6,8%,4
Cc1ccc2c(Cl)cc(Cl)c(OCC(=O)N(C(C)C)C(C)C)c2n1,-31%,-16,?,-10,-2%,0
C[C@@H]1[C@H](O)[C@@H](C)/C=C/C=C/CC/C=C/C=C/C=C/C=C/[C@H](O[C@H]2O[C@@H](C)[C@H](O)[C@@H](N)[C@H]2O)CC2O[C@](O)(C[C@@H](O)[C@H](O)CC[C@@H](O)C[C@@H](O)C[C@@H](O)CC(=O)O[C@H]1C)C[C@H](O)[C@H]2C(=O)O,.,.,.,4,.,.
CN1CC[C@]23c4c5ccc(O)c4O[C@H]2[C@@H](O)C=C[C@H]3[C@H]1C5,52%[116 µM],.,i,-15,.,.
c1ccc(-c2cc(-c3ccccc3)[n+](-c3ccccc3)c(-c3ccccc3)c2)cc1,8.9µM*,8,.,1,-72%,-102*
Nc1ccc2ccc3cccc[n+]3c2c1,-23%,-14,.,-8,-18%,39
SMILES,ATXN2 expr inh,D3 antag,ATXN viability,DRD3 agonist,Integrin act MD,IL-1B inflam inh
BrCC1C[n+]2c(SCc3ccccc3)nc3sc4c(c3c2O1)CCCC4 (centres undefined),33%,13,i,11,0%,3
COc1cccc(CN2CCN(c3ccc(F)cc3)CC2)c1OC,.,?,i,-10,-9%,20
CCCCc1nn2c(=O)cc(COC(=O)Cc3ccccc3)nc2s1,-12%,.,i,-6,.,.
N=C1c2ccccc2CN1c1cccc([N+](=O)[O-])c1,-9%,16,i,6,-38%,11
CC(C)(C)n1cc(C(=O)c2ccc3ccccc3c2O)cn1,?,12,i,-3,4%,-52*
CCCCCCCCCCCCCCCC[N+](C)(C)C,32µM*!,14,?,3,.,-14
CN1CCC(c2c[nH]c3ccccc23)C1 (centres undefined),.,-100*,i,-2,-15%,?
